Holding throughout (experiment): NCI-60 one-dose screen, 48 h (100 = growth as untreated, 0 = no growth, -100 = all killed)
Assay [1] deals with SR leukemia. As to conditions: 10 µM unless noted.
Assay [2] relates to RPMI-8226 leukemia. Particulars: 10 µM.
Assay [3] has as its system OVCAR-8 ovarian. Particulars: 10 µM unless noted.
Assay [4] relates to OVCAR-5 ovarian. As to conditions: 10 µM unless noted.
The subject of assay [5] is OVCAR-4 ovarian. As to conditions: 10 µM unless noted.
In assay [6] the test system is IGROV1 ovarian. Particulars: 10 µM unless noted.
Assay [7] concerns OVCAR-3 ovarian. Particulars: 10 µM unless noted.
Assay [8] deals with HS 578T breast. As to conditions: 10 µM unless noted.
Assay [9] relates to NCI/ADR-RES ovarian. As to conditions: 10 µM unless noted.
Assay [10] deals with BT-549 breast. As to conditions: 10 µM unless noted.
The subject of assay [11] is MDA-MB-435 melanoma. Particulars: 10 µM unless noted.
For assay [12], the system named is SW-620 colon. As to conditions: 10 µM unless noted.
Assay [13] deals with MCF7 breast. As to conditions: 10 µM unless noted.
Assay [14] has as its system HCC-2998 colon. As to conditions: 10 µM unless noted.
In assay [15] the test system is KM12 colon. As to conditions: 10 µM unless noted.
Assay [16] has as its system HCT-116 colon. Particulars: 10 µM unless noted.
In assay [17] the test system is SK-OV-3 ovarian. Particulars: 10 µM.
Assay [18] relates to T-47D breast. As to conditions: 10 µM.

Molecules are shown by their SMILES. This is part of a sample that, as a whole, favours compounds with a hit. Of some 83,000 tested, about 20% had one in any assay.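 For each line, cells grew in 96-well plates with the test compound present at a single concentration for 48 hours.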 Values without a mark were called inactive. Calls of active or inactive are those of the source. The calls were made as follows: active = growth percent below 10; inactive = the rest.

Regarding `COc1ccc(/C=N\N2CCOCC2)cc1OC1CCCC1`, the growth was 101% in [1]; 103% in assay [2]; 104% in assay [3]; 103% in assay [4]; 97.6% in assay [5]; 107% in assay [6]. Also, the growth in assay [7] is 114%; in assay [8], 90.7%; in [9], 106%; in assay [10], 83.8%; in [11] it was 106%; in assay [12] it was 100%. For the same compound, the growth in assay [13] is 93.2%; in assay [14] it was 112%; in assay [15], 106%.
Turning to `CCCCCCCC/C=C\CCCCCCCCOc1cccc(CC(=O)NCC[N+]2(C)CCCC2)c1`, the growth in assay [1] was 43.1%; in [2], 77.3%; in [3], 85.5%; in assay [4] it was 53.8%; in [5], 77.1%; in assay [6], -15.7% (active). The growth in assay [7] is 96.2%; in assay [8], 77.5%; in assay [9], 108%; in assay [10], 115%; in assay [11] it was 85.7%; in assay [12], 77.9%. Besides, the growth in [13] was 73.4%; in assay [16], 76.2%; in [14] it was 75.9%.
As for `COc1cccc2c(=O)c3c(sc12)c(NCCN(C)C)nc1ccccc13`, the growth was -21.2% (active) in [1]; -20.1% (active) in assay [2]; 25.2% in assay [3]; 40.8% in assay [4]; -14.4% (active) in [5]; 21% in assay [6]. Also, the growth in [7] was 24.9%; in assay [8], 13.6%; in assay [9] it was 29.4%; in assay [10], 61.3%; in [11], -87.1% (active); in [12], -69.5% (active). Besides, the growth in [13] is 0.0828% (active); in assay [16], 11%; in assay [14] it was 12.2%; in assay [15], -76.7% (active).
On to `C[C@]1(CO)C[C@@H](O)C[C@]2(C)[C@@H]1CC[C@@]13C[C@@H]4[C@@H](C[C@H]12)[C@]4(C)C3`, for which the growth is 118% in assay [1]; 114% in assay [2]; 105% in [3]; 97.6% in assay [4]; 104% in assay [5]; 106% in assay [6]. Further, the growth in [7] is 113%; in assay [8], 102%; in assay [9], 105%; in assay [10], 98.8%; in [11], 99.5%; in assay [12] it was 101%. Moreover, the growth in assay [13] was 102%; in assay [16] it was 89.3%; in assay [14] it was 119%.
On to `CCN1CCN(C(=S)SCC(=O)Nc2nc3ccc(OC)cc3s2)CC1`, for which the growth in assay [1] is 88.3%; in [2], 98%; in [3], 103%; in [4], 98.8%; in assay [5], 93.3%; in assay [17], 112%. For the same compound, the growth in [7] is 101%; in assay [8], 106%; in assay [9] it was 99.6%; in [11], 107%; in assay [12] it was 110%; in assay [13], 96.3%. The growth was 95.8% in assay [16] and 90.6% in assay [15].
For `CC(C)(C)[Si](C)(C)OC1[C@@H](COC(N)=O)O[C@@H](n2cnc3c(N)ncnc32)[C@H]1O[Si](C)(C)C(C)(C)C` (some centres undefined), the growth is -31.8% (active) in [1]; 21.6% in assay [2]; 84.9% in assay [3]; 99.2% in assay [4]; 96.2% in [5]; 91.7% in assay [17]. The growth in [6] is 113%; in assay [7], 75.6%; in [18] it was 84.4%; in assay [10] it was 106%; in assay [11], 74.6%; in assay [12], 100%. Besides, the growth is 78.6% in assay [13], 90.1% in assay [16], 107% in assay [14] and 76% in assay [15].
On to `COc1cc(/C=N/NC(=O)c2cnn3c2NC(c2ccccc2)C3)cc(OC)c1OC` (centres undefined), for which the growth in assay [1] is 47.6%; in [2], 96.7%; in assay [3] it was 90.7%; in [4], 87.2%; in assay [5], 82.5%; in [6], 54.7%. The growth in assay [7] was 10.4%; in assay [8] it was 65.2%; in assay [9], 82.9%; in [10], 60.2%; in assay [11] it was -15.9% (active); in assay [12] it was 32.8%. Besides, the growth was 34.9% in [13], 35% in [16], 91.2% in [14] and 30.6% in [15].
Consider `Cc1nc2ccc(Cl)cc2n1C`, for which the growth in assay [1] was 96.7%; in assay [2], 97.4%; in assay [3], 101%; in assay [4] it was 103%; in assay [5], 114%; in [6], 106%. The growth was 109% in [7]; 99.6% in assay [8]; 112% in assay [9]; 103% in [10]; 109% in assay [11]; 108% in [12]. For the same compound, the growth in assay [13] was 102%; in assay [16] it was 109%; in assay [14], 111%; in assay [15], 104%.
`O=c1[nH]c(=S)c2c(n1CCCO)CCC2`: the growth is 97% in assay [1]; 101% in [2]; 102% in assay [3]; 99.4% in assay [4]; 102% in [5]; 103% in assay [6]. Further, the growth in assay [7] is 110%; in assay [8], 99.8%; in assay [9], 103%; in [10] it was 107%; in assay [11], 97%; in assay [12], 103%. In addition, the growth in assay [13] was 96.5%; in assay [16], 99.1%; in assay [14], 108%; in assay [15] it was 105%.
Consider `O=[N+]([O-])c1ccc(C=C2C(Cl)=C(Cl)C(Cl)=C2Cl)cc1`, for which the growth was -1.36% (active) in assay [1]; 11.4% in [2]; 22.4% in assay [3]; 112% in assay [4]; 54.5% in assay [5]; 115% in assay [17]. In addition, the growth in assay [7] was -17% (active); in assay [8], -13.4% (active); in assay [18], 47.8%; in assay [10], 97.7%; in [11] it was 76.1%; in assay [12] it was -59.9% (active). In addition, the growth was 34.8% in [13], -11% (active) in [16] and 73.7% in assay [15].

The values above are taken from PubChem BioAssay (NCI).
